Reference: PMC5540273 (PLoS ONE, 2017)

Columns and labels:
Details in all cases: concentration: 1 μM, replicates: in singlicate; n = 1
TRKC = system: T1, TRKC
T1 construct: gene NTRK3

TRPM6 = system: TRPM6
TSSK1B = system: TSSK1B
TSSK3 = system: TSSK3
TTK = system: TTK
TXK = system: TXK
[1] = system: TYK2(JH1domain-catalytic)
[2] = system: TYK2(JH2domain-pseudokinase)
TYRO3 = system: TYRO3
ULK1 = system: ULK1
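Also: KINOMEscan kinase panel screen.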

CCc1nc(-c2cccc(N(C)S(=O)(=O)c3ccccc3)c2)c(-c2ccnc(Nc3ccc(N4CCN(C(C)=O)CC4)nc3)n2)s1 [GSK1645895]
%Inh (TRKC): 0% | %Inh (TRPM6): 56% | %Inh (TSSK1B): 0% | %Inh (TSSK3): 15% | %Inh (TTK): 9% | %Inh (TXK): 15% | %Inh [1]: 0% | %Inh [2]: 14% | %Inh (TYRO3): 0% | %Inh (ULK1): 4%

COc1ccc(-c2oc3ncnc(N)c3c2-c2ccc(OC)cc2)cc1 [SB-589132]
%Inh (TRKC): 71% | %Inh (TRPM6): 0% | %Inh (TSSK1B): 19% | %Inh (TSSK3): 22% | %Inh (TTK): 31% | %Inh (TXK): 11% | %Inh [1]: 53% | %Inh [2]: 98.9% | %Inh (TYRO3): 0% | %Inh (ULK1): 9%

CNc1nccc(-c2c(-c3ccc(F)cc3)ncn2CCCN2CCOCC2)n1 [SB-222516]
%Inh (TRKC): 38% | %Inh (TRPM6): 0% | %Inh (TSSK1B): 12% | %Inh (TSSK3): 12% | %Inh (TTK): 0% | %Inh (TXK): 9% | %Inh [1]: 18% | %Inh [2]: 16% | %Inh (TYRO3): 17% | %Inh (ULK1): 13%

Cl.c1ccc(Cn2ncc3cc(Nc4ncnc5ccccc45)ccc32)cc1 [GW273749]
%Inh (TRKC): 0% | %Inh (TRPM6): 37% | %Inh (TSSK1B): 0% | %Inh (TSSK3): 11% | %Inh (TTK): 18% | %Inh (TXK): 11% | %Inh [1]: 0% | %Inh [2]: 12% | %Inh (TYRO3): 0% | %Inh (ULK1): 19%

O=C(Nc1n[nH]c2nc(-c3ccco3)c(Br)cc12)c1ccc(CN2CCCC2)cc1.O=C(O)[C@H](O)[C@@H](O)C(=O)O [SB-742352]
%Inh (TRKC): 0% | %Inh (TRPM6): 0% | %Inh (TSSK1B): 0% | %Inh (TSSK3): 0% | %Inh (TTK): 0% | %Inh (TXK): 2% | %Inh [1]: 0% | %Inh [2]: 0% | %Inh (TYRO3): 0% | %Inh (ULK1): 13%
